# MazEF act = MazEF (E. coli) toxin RNase activation | P0AE70 | AID 504720 | activation, % at 20 µM | 0.32% of 350,000 active | FAM/BHQ RNA-DNA oligo cleavage fluorescence, 5 h; in the data active = activation above about 50%
# Target sequence (P0AE70 whole entry, looked up): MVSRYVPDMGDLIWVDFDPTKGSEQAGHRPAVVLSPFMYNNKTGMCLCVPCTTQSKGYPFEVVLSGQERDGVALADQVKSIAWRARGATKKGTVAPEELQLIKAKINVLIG
# PfHsp40 rescue = rescue of PfHsp40-mediated yeast toxicity; S. cerevisiae expressing PfHsp40, growth rescue, ATP luminescence; growth rescue, % at 12.5 µM; 0.68% of 340,000 active; AID 504582; in the data active = growth rescue above about 28%, passing the limit was not always enough;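 note: yeast W303a lacking pdr1 and pdr3 grown in galactose medium; growth measured after three days at 30 °C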
# PrP 5UTR inh = inhibition of PrP 5' UTR reporter expression; cell-based PrP 5' UTR mRNA reporter, plate reader; inhibition, % (concentration not given with the values); 0.35% of 340,000 active; AID 488862; in the data active = inhibition above about 52%; note: 0 = median of the neutral control wells
# SSB-PriA inh = inhibitors of Klebsiella pneumoniae PriA binding to SSB C-terminal tail; AlphaScreen SSBct-PriA binding, biotinylated peptide; inhibition, % at 33 µM; 0.6% of 430,000 active; AID 1272365; in the data active = inhibition mostly above about 37%, no sharp cut-off; inactive = mostly below about 20%;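 note: plate controls were negative control peptide for no effect and reference peptide for full effect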
# PrPC surface inh = cell surface PrPC inhibition, primary TR-FRET screen; P04156; inhibition, % at 13.8 µM; TR-FRET read-out; 0.43% of 370,000 active; in the data active = inhibition above about 24%; note: 0% = median of the test wells and 100% = reference compound wells
# The depositor's hits bear a star; . = no result given; ! = repeats disagree. Rows were chosen to be rich in hits. Some 1.8% of all compounds tested hit in one or more screens of this group.
SMILES,MazEF act,PfHsp40 rescue,PrP 5UTR inh,SSB-PriA inh,PrPC surface inh
Cc1c(N2C(=O)/C(=C\c3ccc(N(C)C)cc3)N(C)C2=S)c(=O)n(-c2ccccc2)n1C,131*,0,-22,7,-55
CC1CCN(C2=C(NS(=O)(=O)c3ccccc3)C(=O)c3ccccc3C2=O)CC1,2,1,-16,64*,-24
CC(C)C1O/C(=N/C(=O)Nc2ccc(Cl)c(Cl)c2)NC1=O (centres undefined),7,0,-11,.,4
Cc1cccnc1Nc1nc(-c2ccccn2)cs1,7,77*,-28,68*,24
CC(=O)c1cccc(NC(=O)N2CCC(c3ccc(C)cc3)C2)c1 (centres undefined),0,2,.,1,13
O=C(Cn1c(=O)oc2cc(S(=O)(=O)N3CCCC3)ccc21)NCc1ccc(F)cc1,-19,0,-16,104*,4
COC(=O)C1=C(c2ccc(-c3ccccc3)c(F)c2)C[C@@H]2CC[C@H]1N2C(=O)N1CCCC1,1,29*,-12,11,8
Cc1ccc2nc(Cl)c3nnnn3c2c1,8,85*,-2,-8,.
Cn1c(=S)c2[nH]c(SCC3CCCO3)nc2n(C)c1=O (centres undefined),8,6,-9,-10,0
O=C(Nc1ccc(Nc2ccccc2)cc1)c1ccc(Cl)c([N+](=O)[O-])c1,78*,8,-3,52*,-28
Cc1cc(C)cc(-n2nnn(C3CC(=NNC(N)=S)C4OCC3O4)c2=S)c1 (centres undefined),.,.,.,15,.
COc1cc2c(cc1OC)CN(S(=O)(=O)CCNC(=O)c1ccccc1SC)CC2,.,.,.,8,.
CC(C)NC(=O)N(C)C[C@H]1OCCCC[C@H](C)Oc2ccc(NC(=O)NC3CCCCC3)cc2C(=O)N([C@H](C)CO)C[C@@H]1C,1,.,.,.,-5
O=C(CSc1n[nH]c(-c2ccccn2)n1)Nc1ccc(F)cc1,-26,-2,12,82*,1
Cc1cccc(Nc2nc(-c3ccccn3)cs2)n1,-9,512*,.,95*,-6
Cc1n[nH]c(C)c1S(=O)(=O)N1CCCCCC1,-4,-1,3,-5,2
CCc1ccc(NC(=O)COC(=O)/C=C/c2c(C)nn(C3CCS(=O)(=O)C3)c2Cl)cc1 (centres undefined),5,59*,-19,-5,8
CCN(CC)c1ccc2cc(C(N)=O)c(=NNC(=O)c3ccncc3)oc2c1,.,.,.,-15,.
CCCCCCC[C@@H](C/C=C/CCC(=O)N(C)C/C(=C/Cl)C/C(=C\C(=O)N1CC(OC)=CC1=O)OC)OC,-8,37*,-175,-14,5
O=[N+]([O-])c1cc(C(F)(F)F)ccc1N1CCCNCC1,5,1,-10,3,-15
CCN(Cc1ccccc1)S(=O)(=O)c1ccc(C(=O)N(CCCN(C)C)c2nc3c(C)c(C)ccc3s2)cc1,0,1,-17,39*!,-13
Cc1ccccc1-c1nc(C#N)c(N2CCCCC2)o1,13,6,-18,59*,6
O=C1c2ccccc2C(=O)N1CCOCCN1CCOCCOCCN(CCOCCN2C(=O)c3ccccc3C2=O)CCOCCOCC1,.,.,.,1,.
CN(C)c1ccc(C=c2c3ccccc3n3c2c2ccccc2[n+]3C)cc1,-6,2,24,-11,-102
COc1ccccc1N1CCN(S(=O)(=O)c2ccc3c4c(cccc24)C(=O)N3)CC1,3,1,2,35*!,-11
SMILES,MazEF act,PfHsp40 rescue,PrP 5UTR inh,SSB-PriA inh,PrPC surface inh
O=C(O)C1CCN(C(=O)CSc2nnc(-c3ccccc3)o2)CC1,1,0,-11,-9,-4
CCSc1nnc2ccc(-c3ccc(Cl)cc3)nn12,.,.,.,2,.
CC1CC(C)CN(C(=O)c2cccc(S(=O)(=O)Nc3cc(C(F)(F)F)ccc3Cl)c2)C1 (centres undefined),-11,225*,-14,13,10
Cc1cc(C(=O)Nc2nc(-c3ccccn3)cs2)n(C)n1,.,.,.,118*,.
CC(=O)Nc1cc(C(N)=O)c(Cl)cc1Cl,0,0,-26,-7,-4
Cc1c(NC(=O)c2ccccc2)cccc1[N+](=O)[O-],4,-2,-6,-13,-8
Clc1ccc(-c2nnc(SCc3nc4ccccc4[nH]3)o2)c(Cl)c1,70*,2,-6,-7,2
CCNC(=O)CCSc1nc2cc(Cl)ccc2o1,1,111*,-13,-7,9
CCOC(=O)C1C(c2ccc(C)o2)NC(=O)NC1(O)C(F)(F)F (centres undefined),9,0,2,43*!,0

# Source: PubChem BioAssay (several laboratories)
